Key:
Format in all cases: functional
[1] = target: Solute carrier family 2, facilitated glucose transporter member 1 (Homo sapiens) (UniProt P11166); assay: ST_JUDE_LEISH: Cytotoxicity at 2uM final concentration against transgenic Leishmania Mexicana promastigotes LmGLUT1 that are glucose transport deficient and complemented with the human glucose transporter GLUT1. Activity is measured by DNA content using SYBR green in vitro
[2] = target: Hexose transporter 1 (Plasmodium falciparum) (UniProt O97467); assay: ST_JUDE_LEISH: Cytotoxicity at 2uM final concentration against transgenic Leishmania Mexicana promastigotes LmPfHT that are glucose transport deficient and complemented with the Plasmodium falciparum hexose transporter. Activity is measured by DNA content using SYBR green in vitro
[3] = target: Glucose transporter (Leishmania mexicana) (UniProt O61059); assay: ST_JUDE_LEISH: Cytotoxicity at 2uM final concentration against transgenic Leishmania Mexicana promastigotes LmGT2 that are glucose transport deficient and complemented with the L. Mexicana glucose transporter 2. Activity is measured by DNA content using SYBR green in vitro

Chain of Solute carrier family 2, facilitated glucose transporter member 1 (Homo sapiens) (P11166 whole entry): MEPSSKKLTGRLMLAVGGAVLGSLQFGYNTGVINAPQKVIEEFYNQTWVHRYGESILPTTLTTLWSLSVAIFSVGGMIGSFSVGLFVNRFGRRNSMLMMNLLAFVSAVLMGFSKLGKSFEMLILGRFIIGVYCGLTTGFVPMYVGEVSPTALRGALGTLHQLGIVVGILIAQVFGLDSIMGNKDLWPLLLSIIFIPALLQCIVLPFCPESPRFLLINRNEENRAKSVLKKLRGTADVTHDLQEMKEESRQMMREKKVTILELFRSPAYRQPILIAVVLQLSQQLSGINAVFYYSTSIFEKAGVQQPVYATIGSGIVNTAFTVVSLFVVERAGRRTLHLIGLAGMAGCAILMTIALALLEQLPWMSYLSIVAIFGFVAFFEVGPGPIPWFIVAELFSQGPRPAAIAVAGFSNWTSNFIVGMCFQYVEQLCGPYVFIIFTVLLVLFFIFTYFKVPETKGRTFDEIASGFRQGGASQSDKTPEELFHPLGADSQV

COc1ccc2nccc([C@@H](O)CN3CCC(NC(=O)c4[nH]c5ccccc5c4-c4ccccc4)CC3)c2c1
inhibition [1]: 28.3% | inhibition [2]: 49.7% | inhibition [3]: 12.8%

Cc1nc(C)c(-c2ccc(-c3ccc(F)cc3)cc2)c(O)c1Br
inhibition [1]: 0.18% | inhibition [2]: -0.09% | inhibition [3]: -1.77%

COc1ccc2c(=NN=Cc3ccncc3)cc(C)[nH]c2c1
inhibition [1]: 4.05% | inhibition [2]: 3.94% | inhibition [3]: 3.63%

O=C1OC2(CCN(Cc3cccc(-c4ncc[nH]4)c3)CC2)CN1CCNCc1ccccc1
inhibition [1]: 1.81% | inhibition [2]: 1.4% | inhibition [3]: -0.76%

CC(=O)N1N=C(c2ccc(F)cc2)Sc2c1nc(C1CCCCC1)n2C(C)=O
inhibition [1]: 8.37% | inhibition [2]: 6.09% | inhibition [3]: 7.07%

COc1cc2c(cc1OC)CC(NCc1ccc(-c3ccc4nc[nH]c4c3)cc1)C2
inhibition [1]: 5.26% | inhibition [2]: 5.44% | inhibition [3]: 4.38%

COc1ccc2nc3ccccc3c(NCCN3CCN(C)CC3)c2c1
inhibition [1]: 7.5% | inhibition [2]: 5.93% | inhibition [3]: 4.16%

c1ccc(C2CCN(Cc3ccc(-c4c[nH]c5nc(NC6CCCC6)ncc45)cc3)CC2)cc1
inhibition [1]: 2.79% | inhibition [2]: 2.07% | inhibition [3]: 1.65%

CC12CC3CC(C)(C1)CC(Nc1nc(N4CCOCC4)nc4ccccc14)(C3)C2
inhibition [1]: 2.67% | inhibition [2]: 2.82% | inhibition [3]: -0.7%

COC(=O)C(c1ccc(NC(=O)[C@H](CC(C)C)NC(=O)OC(C)(C)C)cc1)c1ccc(NC(=O)[C@H](CC(C)C)NC(=O)OC(C)(C)C)cc1
inhibition [1]: -0.28% | inhibition [2]: 0.91% | inhibition [3]: 0.27%

COc1ccc(-c2nonc2NC(=O)c2ccc(OC(C)C)cc2)cc1OC
inhibition [1]: 0.75% | inhibition [2]: 3.06% | inhibition [3]: 3.04%

CCCCCCCc1c(C)[nH]c2ccc(F)cc2c1=O
inhibition [1]: -0.05% | inhibition [2]: 0.32% | inhibition [3]: -0.32%

COc1ccc(NC(=O)Nc2ccc(-c3ccc(-c4nc5cccc(C)c5[nH]4)s3)cc2)cc1
inhibition [1]: 4.04% | inhibition [2]: 4.64% | inhibition [3]: 3.71%

O=C(/C=C/c1ccc(Cl)c(Cl)c1)NCCCCCN1CCCC(c2c[nH]c3ccccc23)C1 (stereo not drawn)
inhibition [1]: 5.68% | inhibition [2]: 5.33% | inhibition [3]: 5.49%

Fc1cccc(COc2ccc(Nc3ncnc4sc(C#C[C@H]5CC[C@H](CN6CCOCC6)N5)cc34)cc2Cl)c1
inhibition [1]: 0.36% | inhibition [2]: -0.26% | inhibition [3]: -0.26%

CCCCCOc1ccc(N2C(N)=NC(N)=NC2(C)C)cc1
inhibition [1]: 2.39% | inhibition [2]: 2.59% | inhibition [3]: 2.5%
